Test results published in PubChem BioAssay (NCATS).
Records with an inconclusive call do not appear. Unmarked numbers belong to inactive results. Calls of active or inactive are those of the source. Calls follow the shape of the dose curve; as a rule, active = well fitted inhibition curve with a large enough effect; inconclusive = small, poorly fitted or top-dose-only effect; inactive = flat fitted curve, though single readings scatter.

target: Phospholipid hydroperoxide glutathione peroxidase GPX4 (Homo sapiens) (UniProt P36969); assay: Primary qHTS Assay for Inhibitors of Recombinant Selenoprotein Glutathione Peroxidase 4 (GPX4) (AID 1845192); settings: recombinant GPX4, GR-coupled NADPH fluorescence, 15 min; series mostly up to 50 µM; activity change, negative = inhibition: at the top concentration; also: nearly all actives have a fitted effect of over 65% in size
Procedure, shortened: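 GR-coupled assay: recombinant GPX4 preincubated 30 min with compound at room temperature; final 200 nM GPX4, 1 mM GSH, 0.5 mM cumene hydroperoxide, 0.5 mM NADPH, 100 nM GR, 0.01% BSA, pH 7.5 Tris. NADPH fluorescence (340/450 nm) read at 0 and 15 min.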
% is scaled to controls: 0 for no effect and ±100 for the full control effect; potency is read from the fitted curve at half-maximal effect.

Phospholipid hydroperoxide glutathione peroxidase GPX4 (Homo sapiens), sequence (P36969 whole entry, looked up): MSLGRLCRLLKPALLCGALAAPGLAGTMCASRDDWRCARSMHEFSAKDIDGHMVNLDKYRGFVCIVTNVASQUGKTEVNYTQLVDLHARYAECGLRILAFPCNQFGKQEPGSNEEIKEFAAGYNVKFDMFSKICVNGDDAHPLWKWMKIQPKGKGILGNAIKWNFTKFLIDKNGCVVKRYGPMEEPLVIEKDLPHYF

SMILES	activity change, negative = inhibition	Potency
COc1cc(C[C@H]2C(=O)OC[C@@H]2Cc2ccc(OC)c(OC)c2)ccc1O	-4.17% [at 27.8 µM]	–
CCC[C@H](N[C@H]1CCc2cc(F)cc(F)c2C1)C(=O)Nc1cn(C(C)(C)CNCC(C)(C)C)cn1	–	inactive
CCCc1ccc(OCC(=O)N(Cc2nc(-c3cccnc3)no2)C(C)C)cc1	3.76%	–
CCCCCCCOc1cc2c(cc1/C(C)=C/c1ccc(C(=O)O)cc1)C(C)(C)CCS2(=O)=O	-27%	–
CC(=O)C1=C(O)C=C2Oc3c(C(C)=O)c(O)c(C)c(O)c3[C@]2(C)C1=O	-1.01%	–
NS(=O)(=O)c1ccc(NC(=O)Nc2ccc(F)cc2)cc1	8.88%	–
O=C(Cc1cccc(OC(F)(F)F)c1)Nc1ccc(CCCCc2nnc(NC(=O)Cc3ccccn3)s2)nn1	-60.3%	–
COc1cccc(N2CCN(C3=Nc4c(F)cccc4[C@H](CC(=O)O)N3c3cc(C(F)(F)F)ccc3OC)CC2)c1	4.68%	–
COc1cc2c(cc1-c1c(C)noc1C)ncc1[nH]c(=O)n(C(C)c3ccccn3)c12 (centres undefined)	1.61%	–
COC1CCN(C(=O)c2cc(Cc3n[nH]c(=O)c4ccccc34)ccc2F)CC1	6.1%	–
COc1cc2c(NC3CCN(C(C)C)CC3)nc(N3CCC(F)(F)CC3)nc2cc1OCCCN1CCCC1	–	25.5 µM (active)
Cc1cnc(-c2ccccc2C(C)C)nc1NCc1ccc(-n2ccnn2)cc1	–	inactive
COc1ccc(NC(=O)c2ccc(C(=N)N(C)C)cc2)c(C(=O)Nc2ccc(Cl)cn2)c1	–	inactive
Cn1cc(-c2ccc(S(=O)(=O)n3ccc(/C=C/C(=O)Nc4ccccc4N)c3)cc2)cn1	-10.2%	–
